Data reported in PubChem BioAssay AID588397 (National Center for Advancing Translational Sciences (NCATS), 2011).
The campaign covered roughly 1,300 compounds. About 1,000 (77%) were called active. Roughly 7% stayed inconclusive and do not appear here. The set was probably picked from earlier hits. This is one part of the list. A number with no mark means an inactive call. Calls follow the shape of the dose curve; as a rule, active = well fitted inhibition curve with a large enough effect; inconclusive = small, poorly fitted or top-dose-only effect; inactive = no such curve, though single readings can be large or run the other way.

test: qHTS of small molecules that selectively kill Giardia lamblia: Hit Validation.;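 also: viability measured as ATP content by luminescence so killing lowers signal; trophozoites exposed to compounds for 48 h anaerobically at 37 °C; nearly all actives have a fitted effect of over 65% in size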; settings: Giardia lamblia trophozoite viability, dose-response; series mostly up to 38.3 µM; activity change, negative = killing: at the top concentration
Procedure, shortened: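 Trophozoites 100 cells/well + cpd; 48 hrs, 37 deg C, anaerobic. ATPLite 1-Step added, 15-30 min RT, luminescence read (ATP-based viability).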
% is scaled to controls: 0 for no effect and ±100 for the full control effect; potency is read from the fitted curve at half-maximal effect.

SMILES	Potency	activity change, negative = killing
Cc1ccc(CSc2nnc(Cn3c(=O)sc4ccccc43)n2C)cc1		-21.4%
CC(C)c1ccc(Nc2nnc(SCC(=O)Nc3ncc(S(=O)(=O)c4ccc([N+](=O)[O-])cc4)s3)s2)cc1	2050 nM (active)	
O=c1[nH]c2cccnc2n1-c1ccc([N+](=O)[O-])cc1	1830 nM (active)	
Cc1cc(C)c2sc(NC(=O)c3ccc([N+](=O)[O-])o3)nc2c1	1160 nM (active)	
O=C(CSc1ccsc1[N+](=O)[O-])NC1CCCC1	1030 nM (active)	
N/C(=N\O)c1ccc([N+](=O)[O-])s1	2900 nM (active)	
O=C(c1ccc([N+](=O)[O-])o1)N1CCc2ccccc2C1	2900 nM (active)	
O=C(O)CCCCCNS(=O)(=O)c1cccc2c1C(=O)c1ccccc1C2=O	3650 nM (active)	
CN(C)CCCn1cnc2c(c1=N)C(c1ccccc1)c1ccc3ccccc3c1O2 (stereo unspecified)	20500 nM (active)	
COc1ccc2c3n([n+]([O-])c2c1)CCN=C3c1ccc(C)cc1	365 nM (active)	
O=C1NCCN1c1ncc([N+](=O)[O-])s1	103 nM (active)	
Cc1ccc(C(=O)c2c3ccc([N+](=O)[O-])cc3[n+]([O-])n2CCCN)cc1	4600 nM (active)	
Cc1ccccc1-c1nc2c(=O)n(C)c(=O)nc-2n(C)n1	115 nM (active)	
O=C(Nc1nc2c(F)cc(F)cc2s1)c1ccc([N+](=O)[O-])o1	1160 nM (active)	
Cc1ccc(Nc2cc(C)nc3c(C)ccc([N+](=O)[O-])c23)cc1	146 nM (active)	
Nc1nc2ccccc2n1/N=C/c1ccc([N+](=O)[O-])s1	410 nM (active)	
O=C(c1ccco1)N1CCN(c2c([N+](=O)[O-])nn(-c3cccc(Cl)c3)[n+]2[O-])CC1	2590 nM (active)	
CN(C(=O)c1ccc(NC(=O)Cc2ccc(NC(=O)C3CCCN(S(=O)(=O)c4cccc([N+](=O)[O-])c4)C3)cc2)cc1)C1CCCC1 (stereo unspecified)		1.44%
Cc1oc2c(c1C(=O)O)C(=O)c1ccccc1C2=O	3260 nM (active)	
COc1ccc(C(=O)CC(SCC(NC(C)=O)C(=O)O)c2ccc(Cl)cc2)cc1OC (stereo unspecified)	13000 nM (active)	
COc1ccc(C(=O)c2c(C)oc3cc([N+](=O)[O-])c(O)c([N+](=O)[O-])c23)cc1	1830 nM (active)	
COc1cccc(NC2c3ccccc3C(=O)N2Cc2ccco2)c1 (stereo unspecified)		-6.92%
O=[N+]([O-])c1nn(-c2ccc3c(c2)OCCO3)n(O)c1=NC1CCCCC1	3260 nM (active)	

SMILES	Potency	activity change, negative = killing
Cc1ncc([N+](=O)[O-])n1CC(O)CCl (stereo unspecified)	1160 nM (active)	
CC(C)Oc1cc(O)c2c(=O)c(-c3ccc(O)cc3)coc2c1	516 nM (active)	
C[C@]12c3[nH]c4ccc(Cl)cc4c3CCN1C(=O)[C@@H](CC(=O)NCCN1CCOCC1)C[C@@H]2C(=O)N1CCOCC1		-36.2%
O=C(NCc1ccccn1)C1CCCN(S(=O)(=O)c2cc(Cl)ccc2Cl)C1 (stereo unspecified)	1030 nM (active)	
O=C(Nc1ccc2c(c1)OCCO2)c1ccc(Br)o1	5160 nM (active)	
COc1cc2nc(N3CCCN(C)CC3)nc(NC3CCCCC3)c2cc1OC	650 nM (active)	
O=[N+]([O-])c1cccc(COc2ccccc2CN2CCCC2)c1		-3.87%
CC(=O)OCCSc1c(-c2ccccc2)c2cc(Cl)ccc2[nH]c1=O		-2.52%
N#CC1C=Cc2c(ccc3ccccc23)N1C(=O)c1ccccc1 (stereo unspecified)	1630 nM (active)	
COc1ccccc1C1OC2=C(Nc3ccc([N+](=O)[O-])cc3N2)C1=O (stereo unspecified)	3650 nM (active)	
Cc1cccc(NC(=O)c2ccc([N+](=O)[O-])s2)n1	3650 nM (active)	
COc1ccc2nc(C)cc(N/N=C/c3ccc(F)cc3)c2c1	1160 nM (active)	
O=[N+]([O-])c1nn(-c2ccc3c(c2)OCCO3)n(O)c1=NC1CCCC1	3650 nM (active)	
Cc1cnc([N+](=O)[O-])n1CCOC(=O)NC(=O)c1ccccc1Cl	1160 nM (active)	
COc1ccccc1CNC(=O)CSc1ccsc1[N+](=O)[O-]	1450 nM (active)	
O=C(Cc1ccc(Br)cc1)Nc1ncc([N+](=O)[O-])s1	230 nM (active)	
COc1cc(/C=C/C(=O)c2ccc3c(c2)OCCO3)cc(OC)c1OC	7290 nM (active)	
O=C(Nc1ccc2c(c1)OCCO2)c1cc(-c2ccccn2)nc2ccc(Br)cc12	4100 nM (active)	
O=C(c1ccco1)N1CCN(c2c([N+](=O)[O-])nn(-c3ccc(Cl)cc3)[n+]2[O-])CC1	918 nM (active)	
Cc1nn(-c2nc3ccccc3[nH]2)c(=O)c2ccccc12	230 nM (active)	
Cc1nc2cc(NC(=O)c3ccc([N+](=O)[O-])s3)ccc2s1	650 nM (active)	
COc1ccc(-c2cc3nc[nH]c(=O)c3s2)cc1	4600 nM (active)	
O=C(NC1CCCC(C(F)(F)F)C1)c1ccc([N+](=O)[O-])o1 (stereo unspecified)	1450 nM (active)	

SMILES	Potency	activity change, negative = killing
CC(=O)c1c(COC(=O)c2ccccc2Cl)nc2ccccc2[n+]1[O-]	14500 nM (active)	
Cc1cc(Nc2ccccc2)c2c([N+](=O)[O-])ccc(C)c2n1	259 nM (active)	
Cc1ccc(-c2c(C(=O)N/N=C/C3CC=CCC3)nnn2-c2nonc2N)cc1 (stereo unspecified)		-19.1%
CC(C)(C)n1nc(-c2ccc(Cl)cc2)c2c(N)ncnc21	14500 nM (active)	
CCCCCCCC(=O)N/N=C/c1ccc([N+](=O)[O-])o1	579 nM (active)	
Cc1cccc(-n2nc([N+](=O)[O-])c(=NCc3cccnc3)n2O)c1	4100 nM (active)	
COc1ccc2c3n([n+]([O-])c2c1)CCN=C3c1cc(Cl)c(N)c(Cl)c1	183 nM (active)	
N#C/C(=C/c1ccc(O)c([N+](=O)[O-])c1)C(=O)Nc1ccccc1	3260 nM (active)	
O=C(NCC1CCCO1)c1ccc([N+](=O)[O-])o1 (stereo unspecified)	1160 nM (active)	
c1ccc(-c2cn3nc(-c4ccccc4)sc3n2)cc1	918 nM (active)	
CCc1ccc(C(=O)/C=C/c2ccc([N+](=O)[O-])o2)cc1	1300 nM (active)	
COc1cc2nc(N3CCCCC3)nc(NC3CCN(Cc4ccccc4)CC3)c2cc1OC	2050 nM (active)	
CC12CN3CC(C)(CN(C1)C3c1ccc([N+](=O)[O-])o1)C2 (stereo unspecified)	1300 nM (active)	
CCN(CC)CCOC(=O)c1ccc(N/C=C(/C#N)c2nc(-c3cc4ccccc4oc3=O)cs2)cc1	516 nM (active)	
CCN(C(=O)C1CCN(S(=O)(=O)c2ccc3c(c2)oc(=O)n3C)CC1)c1cccc(C)c1		-7.64%
O=C(COc1cccnc1[N+](=O)[O-])Nc1ccc2c(c1)OC(F)(F)O2	5790 nM (active)	
O=c1c([N+](=O)[O-])cccn1Cc1cccc(Cl)c1	4600 nM (active)	
CC(C)CNC(=S)NC(=O)c1csc([N+](=O)[O-])c1	1300 nM (active)	
O=C(CCC(=O)Nc1ccc(Cl)cc1Cl)N/N=C/c1ccc([N+](=O)[O-])o1	818 nM (active)	
O=C(CCc1ccccc1)Nc1ncc([N+](=O)[O-])s1	230 nM (active)	
O=[N+]([O-])c1cnc2ccccn12	2050 nM (active)	
O=C(c1ccc([N+](=O)[O-])o1)N1CCc2ccccc21	1300 nM (active)	
O=[N+]([O-])c1cccn2cc(-c3ccc(Br)cc3)nc12	729 nM (active)	

SMILES	Potency	activity change, negative = killing
COc1ccc2nc(C)cc(N/N=C/c3cccc(OC)c3O)c2c1	918 nM (active)	
CC(C)(C)c1cc(C(=O)N/N=C/c2ccncc2)n[nH]1		16.6%
Cc1cc(O)ccc1N1C(=O)c2cccc3cc([N+](=O)[O-])cc(c23)C1=O	2900 nM (active)	
CCC(=O)N1CCN(c2ccc(NC(=O)c3ccc([N+](=O)[O-])o3)cc2)CC1	918 nM (active)	
COc1cc(NC(=O)c2ccc([N+](=O)[O-])o2)ccc1NC(=O)c1cccs1	818 nM (active)	
CN1CCN(C(=O)/C=C/c2ccc([N+](=O)[O-])o2)CC1	818 nM (active)	
Cc1cc(C)cc(NC(=O)c2ccc([N+](=O)[O-])o2)c1	1030 nM (active)	
Cc1ccc(S(=O)(=O)CC(=O)Nc2ncc([N+](=O)[O-])s2)cc1	579 nM (active)	
O=[N+]([O-])c1ccc2nc(CO)[nH]c2c1	2310 nM (active)	
C(=NN1CCCCCC1)c1ccc2ccccc2n1	1030 nM (active)	
CCOC(=O)N/N=C\c1ccc([N+](=O)[O-])o1	1300 nM (active)	
O=[N+]([O-])c1nn(-c2ccccc2)[n+]([O-])c1N1CCN(c2ccccc2)CC1	1300 nM (active)	
COc1cc2nc(N3CCN(c4cc(C)ccc4C)CC3)nc(N)c2cc1OC	4100 nM (active)	
Cc1cc2ncn(/N=C/c3ccc([N+](=O)[O-])s3)c2cc1C	1300 nM (active)	
O=C(CSc1ccsc1[N+](=O)[O-])NCc1ccccc1	1160 nM (active)	
O=C(CCS(=O)(=O)Cc1ccccc1)Nc1ncc([N+](=O)[O-])s1	650 nM (active)	
CS/C(Nc1cc(Cl)ccc1Cl)=C(/C#N)C(=O)c1ccco1	5790 nM (active)	
CCOc1ccccc1NS(=O)(=O)c1c[nH]c(C(=O)OC)c1		-6.56%
Cc1ccnc(NC(=S)NC(=O)c2cccs2)c1	6500 nM (active)	
O=C(Nc1nc2cc3c(cc2s1)OCCO3)c1ccc([N+](=O)[O-])o1	579 nM (active)	
CC(=O)NC(Cc1ccc(F)cc1)C(=O)NC1CCN(c2ncccc2[N+](=O)[O-])CC1 (stereo unspecified)	1830 nM (active)	
Cc1c(NC2(C#N)CCCC2)c(=O)n(-c2ccccc2)n1C		-13.8%
